The supplement of paper PMC11732987, “Enantioselective OTUD7B fragment discovery through chemoproteomics screening and high-throughput optimisation” (Communications Chemistry, 2025)

Tests used:
Test in all cases: log2 ratio of Biotin-Ahx-Ub-VS probe labelling (fragment/DMSO); higher = less target engagement (more negative = stronger competition), active = hit call of the paper (q ≤ 0.05, log2 ratio ≤ -1)
Settings in all cases: compound concentration: 200 uM; treatment time: 3 h
USP19 = biological target: T1, USP19 (UniProt O94966)
T1 sequence (whole entry): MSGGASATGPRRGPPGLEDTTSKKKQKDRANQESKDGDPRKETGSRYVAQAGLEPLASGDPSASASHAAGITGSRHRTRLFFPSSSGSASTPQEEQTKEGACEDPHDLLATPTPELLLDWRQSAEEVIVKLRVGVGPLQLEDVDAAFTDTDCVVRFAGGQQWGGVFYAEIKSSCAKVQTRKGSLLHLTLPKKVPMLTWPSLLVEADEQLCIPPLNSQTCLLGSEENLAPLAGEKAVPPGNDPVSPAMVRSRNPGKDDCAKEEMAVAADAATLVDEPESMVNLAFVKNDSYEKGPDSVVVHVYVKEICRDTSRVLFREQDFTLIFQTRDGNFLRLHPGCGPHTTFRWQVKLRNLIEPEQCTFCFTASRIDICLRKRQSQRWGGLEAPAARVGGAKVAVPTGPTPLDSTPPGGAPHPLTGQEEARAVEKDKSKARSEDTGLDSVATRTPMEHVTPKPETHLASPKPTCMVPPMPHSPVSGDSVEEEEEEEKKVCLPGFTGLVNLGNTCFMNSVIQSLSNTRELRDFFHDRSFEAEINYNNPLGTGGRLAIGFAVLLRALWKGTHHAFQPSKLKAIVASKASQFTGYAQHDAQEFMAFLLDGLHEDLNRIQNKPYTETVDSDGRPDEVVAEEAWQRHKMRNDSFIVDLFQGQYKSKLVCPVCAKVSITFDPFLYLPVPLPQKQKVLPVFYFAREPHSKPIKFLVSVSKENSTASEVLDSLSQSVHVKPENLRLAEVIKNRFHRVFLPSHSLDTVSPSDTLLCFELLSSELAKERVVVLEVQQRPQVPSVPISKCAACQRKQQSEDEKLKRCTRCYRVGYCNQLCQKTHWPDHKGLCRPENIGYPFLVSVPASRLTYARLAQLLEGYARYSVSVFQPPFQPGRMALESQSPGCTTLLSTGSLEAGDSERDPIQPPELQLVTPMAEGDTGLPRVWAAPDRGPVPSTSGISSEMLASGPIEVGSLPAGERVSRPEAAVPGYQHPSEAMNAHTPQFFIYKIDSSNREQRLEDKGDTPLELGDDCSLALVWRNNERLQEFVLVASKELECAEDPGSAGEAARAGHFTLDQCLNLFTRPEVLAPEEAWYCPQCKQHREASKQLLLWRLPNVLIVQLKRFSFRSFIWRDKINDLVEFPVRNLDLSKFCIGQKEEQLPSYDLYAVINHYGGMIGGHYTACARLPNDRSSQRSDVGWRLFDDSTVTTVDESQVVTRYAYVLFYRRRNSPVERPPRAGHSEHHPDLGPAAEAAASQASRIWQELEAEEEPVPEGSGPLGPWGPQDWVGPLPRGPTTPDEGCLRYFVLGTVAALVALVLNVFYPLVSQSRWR
Procedure, shortened: (§1)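 Labelled DUBs from HEK293T lysate were NeutrAvidin-enriched, digested with LysC and trypsin, and run by diaPASEF LC-MS/MS. Before that, each 495 µg sample in Tris/CHAPS/IGEPAL buffer with protease inhibitors was treated in triplicate with fragment at 200 µM or vehicle for 3 h, then with Biotin-Ahx-Ub-VS at 0.5 µM final for 1 h. Values are average log2 ratios of fragment over vehicle by unpaired t-test, based on global-median-normalised Spectronaut label-free quantities from proteins with ≥2 unique peptides.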

USP22 = biological target: T2, USP22 (UniProt Q9UPT9)
T2 sequence (whole entry): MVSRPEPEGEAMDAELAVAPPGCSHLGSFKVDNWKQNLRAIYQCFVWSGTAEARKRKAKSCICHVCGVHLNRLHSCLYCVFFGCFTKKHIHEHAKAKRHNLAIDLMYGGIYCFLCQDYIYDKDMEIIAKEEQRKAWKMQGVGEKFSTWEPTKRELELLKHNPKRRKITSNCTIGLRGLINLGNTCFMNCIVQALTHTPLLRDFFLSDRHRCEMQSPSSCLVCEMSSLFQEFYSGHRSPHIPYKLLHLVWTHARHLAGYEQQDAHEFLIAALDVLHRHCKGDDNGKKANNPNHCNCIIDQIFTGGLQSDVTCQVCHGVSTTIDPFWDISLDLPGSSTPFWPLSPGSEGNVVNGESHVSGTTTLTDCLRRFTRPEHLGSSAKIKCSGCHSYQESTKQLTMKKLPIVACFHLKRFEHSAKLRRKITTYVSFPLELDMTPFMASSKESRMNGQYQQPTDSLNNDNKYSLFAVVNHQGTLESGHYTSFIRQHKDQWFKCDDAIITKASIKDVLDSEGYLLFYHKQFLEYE
Procedure, shortened: as §1

USP24 = USP24 (UniProt Q9UPU5)
USP24, sequence (Q9UPU5 whole entry): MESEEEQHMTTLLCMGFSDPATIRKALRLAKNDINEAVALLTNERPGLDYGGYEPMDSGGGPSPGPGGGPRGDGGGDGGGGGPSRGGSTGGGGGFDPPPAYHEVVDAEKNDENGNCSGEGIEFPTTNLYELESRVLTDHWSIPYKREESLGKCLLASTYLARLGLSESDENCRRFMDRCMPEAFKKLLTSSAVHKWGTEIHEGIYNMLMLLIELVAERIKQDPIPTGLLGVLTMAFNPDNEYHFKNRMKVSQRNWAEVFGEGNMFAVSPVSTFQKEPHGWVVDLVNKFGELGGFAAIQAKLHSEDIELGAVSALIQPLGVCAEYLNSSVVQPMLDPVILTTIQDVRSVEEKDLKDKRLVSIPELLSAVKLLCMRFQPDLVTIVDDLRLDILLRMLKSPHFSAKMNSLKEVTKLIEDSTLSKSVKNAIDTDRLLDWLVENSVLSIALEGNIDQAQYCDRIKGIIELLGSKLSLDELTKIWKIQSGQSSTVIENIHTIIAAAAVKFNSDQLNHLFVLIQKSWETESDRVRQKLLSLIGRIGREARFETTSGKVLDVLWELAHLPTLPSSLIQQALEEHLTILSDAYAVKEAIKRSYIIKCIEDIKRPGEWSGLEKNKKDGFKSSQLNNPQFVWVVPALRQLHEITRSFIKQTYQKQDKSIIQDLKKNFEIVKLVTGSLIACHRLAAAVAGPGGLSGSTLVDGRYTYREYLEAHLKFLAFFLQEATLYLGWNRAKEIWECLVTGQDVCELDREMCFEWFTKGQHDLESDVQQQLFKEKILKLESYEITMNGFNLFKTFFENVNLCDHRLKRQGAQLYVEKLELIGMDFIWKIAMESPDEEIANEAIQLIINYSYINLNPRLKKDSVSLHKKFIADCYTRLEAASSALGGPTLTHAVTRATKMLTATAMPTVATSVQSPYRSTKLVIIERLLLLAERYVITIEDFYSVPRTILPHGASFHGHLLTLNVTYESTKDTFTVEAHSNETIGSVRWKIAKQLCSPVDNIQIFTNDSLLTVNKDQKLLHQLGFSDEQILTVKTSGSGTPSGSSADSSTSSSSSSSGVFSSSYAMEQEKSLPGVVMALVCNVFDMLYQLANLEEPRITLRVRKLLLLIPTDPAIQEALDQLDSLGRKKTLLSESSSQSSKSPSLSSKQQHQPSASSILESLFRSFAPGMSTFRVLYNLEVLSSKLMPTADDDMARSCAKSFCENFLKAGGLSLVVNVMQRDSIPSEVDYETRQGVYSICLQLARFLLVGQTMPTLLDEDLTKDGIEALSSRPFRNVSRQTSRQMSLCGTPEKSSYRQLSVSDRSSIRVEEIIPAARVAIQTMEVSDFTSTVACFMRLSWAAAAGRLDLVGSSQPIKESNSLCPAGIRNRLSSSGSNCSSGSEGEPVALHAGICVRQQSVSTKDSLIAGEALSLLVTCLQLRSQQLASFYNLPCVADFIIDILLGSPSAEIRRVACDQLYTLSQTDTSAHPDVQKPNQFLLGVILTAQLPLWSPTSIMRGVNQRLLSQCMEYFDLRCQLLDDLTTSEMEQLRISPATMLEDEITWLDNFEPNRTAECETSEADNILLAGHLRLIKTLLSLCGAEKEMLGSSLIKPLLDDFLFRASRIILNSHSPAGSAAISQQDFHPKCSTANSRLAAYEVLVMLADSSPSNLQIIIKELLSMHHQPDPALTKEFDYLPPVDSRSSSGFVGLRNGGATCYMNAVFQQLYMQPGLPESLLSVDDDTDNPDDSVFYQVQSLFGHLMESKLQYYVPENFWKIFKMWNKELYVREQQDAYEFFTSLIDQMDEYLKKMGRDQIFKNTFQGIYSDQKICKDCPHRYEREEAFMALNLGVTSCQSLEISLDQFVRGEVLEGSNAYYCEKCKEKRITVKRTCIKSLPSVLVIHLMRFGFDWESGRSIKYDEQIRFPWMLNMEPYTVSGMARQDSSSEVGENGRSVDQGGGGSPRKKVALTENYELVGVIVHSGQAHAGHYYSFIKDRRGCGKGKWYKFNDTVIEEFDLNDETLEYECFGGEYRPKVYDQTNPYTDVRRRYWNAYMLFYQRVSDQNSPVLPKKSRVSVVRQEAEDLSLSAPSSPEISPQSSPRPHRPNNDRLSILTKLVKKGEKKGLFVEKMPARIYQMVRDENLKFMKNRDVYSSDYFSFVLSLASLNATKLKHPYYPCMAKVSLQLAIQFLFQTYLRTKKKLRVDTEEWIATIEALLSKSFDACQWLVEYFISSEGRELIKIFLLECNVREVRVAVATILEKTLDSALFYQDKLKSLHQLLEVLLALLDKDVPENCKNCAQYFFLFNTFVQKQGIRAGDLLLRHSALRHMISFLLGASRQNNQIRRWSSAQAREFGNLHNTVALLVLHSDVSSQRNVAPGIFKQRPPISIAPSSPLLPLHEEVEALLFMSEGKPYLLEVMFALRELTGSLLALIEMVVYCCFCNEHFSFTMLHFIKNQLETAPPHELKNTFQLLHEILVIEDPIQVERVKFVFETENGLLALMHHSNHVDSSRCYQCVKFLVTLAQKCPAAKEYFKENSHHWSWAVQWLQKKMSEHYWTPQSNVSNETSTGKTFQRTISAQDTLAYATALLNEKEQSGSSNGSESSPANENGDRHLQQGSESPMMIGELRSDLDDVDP
Procedure, shortened: as §1

USP25 = biological target: T3, USP25 (UniProt Q9UHP3)
T3 sequence (whole entry): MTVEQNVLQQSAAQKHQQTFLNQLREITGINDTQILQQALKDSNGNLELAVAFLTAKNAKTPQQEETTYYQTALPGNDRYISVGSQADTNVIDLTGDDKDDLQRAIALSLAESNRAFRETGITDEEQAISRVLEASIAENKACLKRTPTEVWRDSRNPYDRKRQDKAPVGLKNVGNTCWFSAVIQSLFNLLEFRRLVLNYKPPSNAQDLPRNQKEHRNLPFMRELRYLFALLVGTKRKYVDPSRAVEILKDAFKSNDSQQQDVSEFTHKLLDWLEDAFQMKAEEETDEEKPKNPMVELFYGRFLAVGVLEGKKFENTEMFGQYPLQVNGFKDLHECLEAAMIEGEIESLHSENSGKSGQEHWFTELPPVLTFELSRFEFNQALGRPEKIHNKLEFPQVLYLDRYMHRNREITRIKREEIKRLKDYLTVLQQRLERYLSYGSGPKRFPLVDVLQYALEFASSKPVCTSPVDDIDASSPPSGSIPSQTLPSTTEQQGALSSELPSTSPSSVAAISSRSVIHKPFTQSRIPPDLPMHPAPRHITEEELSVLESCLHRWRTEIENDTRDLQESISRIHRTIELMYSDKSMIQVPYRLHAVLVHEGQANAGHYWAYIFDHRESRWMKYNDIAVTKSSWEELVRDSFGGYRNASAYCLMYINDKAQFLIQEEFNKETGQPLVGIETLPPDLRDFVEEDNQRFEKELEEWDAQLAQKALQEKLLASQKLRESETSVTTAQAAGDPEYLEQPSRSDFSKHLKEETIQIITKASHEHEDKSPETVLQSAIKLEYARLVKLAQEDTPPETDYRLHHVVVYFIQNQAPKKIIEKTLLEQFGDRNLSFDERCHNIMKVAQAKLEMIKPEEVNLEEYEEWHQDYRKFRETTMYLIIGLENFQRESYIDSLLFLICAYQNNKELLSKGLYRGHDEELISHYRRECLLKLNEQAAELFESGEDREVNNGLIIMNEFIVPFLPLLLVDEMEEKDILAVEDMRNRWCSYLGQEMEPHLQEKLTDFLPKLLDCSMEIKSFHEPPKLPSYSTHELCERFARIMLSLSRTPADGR
Procedure, shortened: as §1

USP28 = biological target: T4, USP28 (UniProt Q96RU2)
T4 sequence (whole entry): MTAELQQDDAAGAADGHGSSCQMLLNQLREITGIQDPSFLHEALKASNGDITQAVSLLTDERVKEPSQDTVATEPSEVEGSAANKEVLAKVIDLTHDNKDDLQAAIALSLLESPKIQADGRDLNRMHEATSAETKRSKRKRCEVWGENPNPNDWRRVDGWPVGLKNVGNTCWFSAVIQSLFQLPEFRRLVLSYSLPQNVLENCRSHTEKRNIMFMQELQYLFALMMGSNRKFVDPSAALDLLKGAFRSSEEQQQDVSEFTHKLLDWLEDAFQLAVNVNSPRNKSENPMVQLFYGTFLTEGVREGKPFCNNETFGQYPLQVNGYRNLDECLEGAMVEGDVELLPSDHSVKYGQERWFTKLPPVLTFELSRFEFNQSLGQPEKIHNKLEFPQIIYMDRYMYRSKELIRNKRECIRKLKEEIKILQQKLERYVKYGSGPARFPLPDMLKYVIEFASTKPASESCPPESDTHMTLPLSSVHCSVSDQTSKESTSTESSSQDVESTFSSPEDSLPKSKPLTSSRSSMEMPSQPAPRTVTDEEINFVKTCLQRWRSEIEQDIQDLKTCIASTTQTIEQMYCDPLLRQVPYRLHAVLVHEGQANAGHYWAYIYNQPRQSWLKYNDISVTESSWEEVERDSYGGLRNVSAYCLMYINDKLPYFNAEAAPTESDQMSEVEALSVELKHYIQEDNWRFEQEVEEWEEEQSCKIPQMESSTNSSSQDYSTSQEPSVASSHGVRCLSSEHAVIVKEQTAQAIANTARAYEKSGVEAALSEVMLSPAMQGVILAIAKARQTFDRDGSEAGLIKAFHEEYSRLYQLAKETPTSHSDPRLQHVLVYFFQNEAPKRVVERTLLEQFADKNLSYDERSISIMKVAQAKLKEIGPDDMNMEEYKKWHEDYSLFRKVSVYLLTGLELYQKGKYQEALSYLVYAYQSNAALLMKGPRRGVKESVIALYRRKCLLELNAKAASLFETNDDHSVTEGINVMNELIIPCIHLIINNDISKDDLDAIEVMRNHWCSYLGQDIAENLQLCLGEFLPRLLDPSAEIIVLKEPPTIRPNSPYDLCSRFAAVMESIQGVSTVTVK
Procedure, shortened: as §1

Measured: log2 ratio of Biotin-Ahx-Ub-VS probe labelling

O=C(CCl)N1CCC(C(=O)N2CCCCCC2)CC1
inactive: USP19 -0.129 | USP22 -0.145 | USP24 -0.141 | USP25 -0.0854 | USP28 -0.307
